Bioassay records: PubChem BioAssay, several laboratories
Compounds with a hit are over-represented: about 4.3% of the library has one in this group of screens.
HSF1 inhib – HSF1 inhibition; activity change, negative = inhibition, % at 7.5 µM (by protocol); NIH3T3-HGL HSE-luciferase, MG132-induced, luminescence 8 h; hits give low values; 0.77% of 300,000 active; AID 2098;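 active = more than half of replicate wells show activity change below -50%, luminescence cut by over half; inconclusive = some wells, but at most half, below -50%; inactive = no replicate well below -50%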;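 also: luciferase reports HSF-1 transcriptional activity via heat shock element; 0% = median of DMSO wells and -100% = zero luminescence signal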
SMARCA2 activ – activators of SMARCA2 function. 1% of 370,000 active. MG213 cells, MMTV-luciferase reporter, dexamethasone, overnight. activation, % at 9.1 µM; in the data active = activation above about 7.8%;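 also: 0% = vehicle wells and 100% = reference activator wells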
Wnt act – Wnt/beta-catenin pathway activation; Wnt/beta-catenin reporter cell assay, activator, plate reader; activation, % at 9.35 µM; 1.2% of 300,000 active; AID 743398; in the data active = activation above about 30%, passing the limit was not always enough; inconclusive = no clear call, values can overlap the other calls;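 also: 0% = neutral control wells and 100% = positive control wells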
esBAF inh – blocks esBAF chromatin remodeling in mouse ES cells; reporter increase, % at 12.5 µM; AID 602393; Bmi1-luciferase knock-in reporter, 24 h; 100% = twice the neutral-well signal; 2% of 350,000 active; in the data active = activation above about 40%; inconclusive = no clear call, values can overlap the other calls;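 also: 0% = median of the plate's neutral control wells and 100% = double that signal; a rise in the Bmi1 reporter signal indicates esBAF inhibition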
MITF TRPM1 HTS – increases MITF-driven TRPM1 promoter luciferase signal; SK-MEL-5 TRPM1-promoter luciferase, 24 h; % of positive control, neutral wells = 0; activation, % at 12.5 µM; 0.75% of 300,000 active;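 active = mean activation of at least 80% with every replicate also reaching 80%; inconclusive = mean reaches 80% but some replicate falls short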;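 also: 0% = neutral control wells and 100% = parthenolide positive control wells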
HSF-1 act – increases HSF-1 driven luciferase reporter signal; AID 504408; NIH3T3-HGL HSF-1 luciferase reporter, MG132, 8 h; 100% = twice DMSO control signal; 1.7% of 300,000 active; activation, % at 9 µM;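 active = mean replicate activation of at least 50% with a set share of replicates each reaching 50%; inconclusive = only one of those two conditions met; inactive = mean below 50% and too few replicates reaching it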;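 also: 0% = median of the neutral control wells and 100% = twice that signal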
Active calls of the source: *; ? = inconclusive; . = no result shown.

SMILES | HSF1 inhib | SMARCA2 activ | Wnt act | esBAF inh | MITF TRPM1 HTS | HSF-1 act
C[C@@H]1CN([C@H](C)CO)C(=O)Cc2cc(NC(=O)Cn3cnnn3)ccc2O[C@H]1CN(C)Cc1ccc(C(=O)O)cc1 | . | . | . | -3 | . | .
Cc1ccc(Nc2ncnc3c2oc2ccccc23)cc1 | 36 | 2 | . | 47* | 19 | 47
COCC(=O)Nc1ccc2c(c1)C(=O)N(C)[C@@H]1CC[C@H](CC(=O)NCc3ccccc3)O[C@@H]1CO2 | . | . | . | -2 | . | .
C[C@H]1CN([C@@H](C)CO)C(=O)c2ccccc2-c2ccccc2CO[C@H]1CN(C)C(=O)c1ccccc1 | . | . | . | 2 | . | .
CC(Oc1ccccc1)C(=O)N=Nc1c(O)[nH]c2ccc(Br)cc12 (centres undefined) | 25 | 0 | -1 | . | -11 | 70*
O=C(Nc1nccs1)c1ccc(-c2ccc(F)c(Cl)c2)o1 | 1 | 3 | 11 | 57* | 113* | -5
COc1ccc(C(=O)O/N=C(\N)c2ccccn2)cc1 | -75* | -9 | 0 | -71 | -80 | -78
CC1Cc2ccccc2N1C(=O)CSc1nc2ccccc2s1 (centres undefined) | 19 | 3 | 11 | . | -5 | 56*
CCOC(=O)c1c(C=O)c2sc(C)cc2n1C | -1 | 1 | 44* | 6 | 24 | 7
O=C(NN=C1CCCC1)c1n[nH]c2c1CCCC2 | -2 | 7 | 54* | . | 16 | -16
Cc1cc(C(=O)COC(=O)c2ccco2)c(C)n1Cc1ccco1 | -75* | -7 | -1 | . | -13 | -78
CCCn1c2ccccc2c2nc3ccccc3nc21 | -3 | 7 | 17 | . | 11 | 6
CO[C@H]1CN(C)C(=O)c2cc(NC(C)=O)ccc2OC[C@@H](C)N(C(=O)C2CC2)C[C@H]1C | . | . | . | -4 | . | .
C[C@@H]1CN([C@H](C)CO)C(=O)Cc2cc(NC(=O)Nc3ccccc3)ccc2O[C@H]1CN(C)C(=O)Nc1ccccc1 | . | . | . | -11 | . | .
Cc1noc(C)c1S(=O)(=O)Nc1ccc2c(c1)C(=O)N([C@@H](C)CO)C[C@@H](C)[C@@H](CN(C)Cc1ccncc1)OCCCC[C@H](C)O2 | . | . | . | 1 | . | .
Cc1c(Cl)cccc1NC(=O)CSc1nc2c(c(=O)[nH]1)CCCC2 | 12 | . | . | . | . | 60*
O=C(N[C@H]1CC[C@H](CCn2cc(-c3ccccn3)nn2)O[C@H]1CO)c1ccncc1 | . | . | . | -4 | . | .
COc1ccccc1S(=O)(=O)N1CC[C@@H]2[C@H]1c1cc(-c3cccc(C#N)c3)ccc1N[C@@H]2CO | . | . | . | -3 | . | .
CN(CCO)S(=O)(=O)c1ccc2c(c1)C(=NNC(N)=O)c1cc(S(=O)(=O)N(C)CCO)ccc1-2 | 2 | -1 | 46* | -2 | 0 | 14
C/C(=N\NC(N)=O)c1ccccc1 | -5 | -1 | 0 | . | 8 | -14
Cc1ccc(S(=O)(=O)Nc2ccc3c(c2)C(=O)N([C@H](C)CO)C[C@H](C)[C@H](CN(C)S(=O)(=O)c2cn(C)cn2)OCCCC[C@H](C)O3)cc1 | . | . | . | -3 | . | .
CC(C)NC(=O)N(C)C[C@H]1OCCCC[C@H](C)Oc2ccc(NC(=O)c3ccncc3)cc2C(=O)N([C@H](C)CO)C[C@@H]1C | . | . | . | -4 | . | .
COc1ccc(NC(=O)Nc2ccc3c(c2)CC(=O)N([C@H](C)CO)C[C@H](C)[C@H](CN(C)S(=O)(=O)c2ccc(F)cc2)O3)cc1 | . | . | . | -1 | . | .
CCCCNCc1nc2ccccc2c(=O)[nH]1 | 17 | 5 | -1 | . | -7 | 7
CC(=O)N1CC[C@@H]2[C@H]1c1cc(-c3ccccc3)ccc1N(C)[C@H]2CO | . | . | . | 7 | . | .
SMILES | HSF1 inhib | SMARCA2 activ | Wnt act | esBAF inh | MITF TRPM1 HTS | HSF-1 act
Cc1cc(-c2ccccc2)nc(N2CCC(C(=O)NCc3ccccc3Cl)CC2)n1 | 9 | . | . | . | . | 8
COc1ccc(NC(=O)Nc2ccc3c(c2)CC(=O)N([C@H](C)CO)C[C@H](C)[C@H](CN(C)C(=O)Nc2ccc(OC)cc2)O3)cc1 | . | . | . | 6 | . | .
Cc1cc(C(=O)O)ccc1N/C=C1\CCCC(C)C1=O (centres undefined) | -21 | 4 | 13 | 64* | -5 | -25
O=C(Nc1ccc2c(c1)CCC2)c1ccc(F)c(S(=O)(=O)N2CCOCC2)c1 | 19 | -1 | 83* | . | 14 | 4
CCOC(=O)C1CCN(Cc2cc(Cl)c3ccccc3c2O)CC1 | 78 | . | . | -84 | 0 | 97*
Cc1ccc2nc3ccc(N4CCCCCCC4)nn3c(=O)c2c1 | 14 | 4 | 29 | 60* | . | 23
O=C1CC(c2ccc3c(c2)OCCO3)Oc2ccccc21 (centres undefined) | 34 | 4 | ? | 84* | 104* | 37
c1ccc(Cn2nc(-c3ccccc3)nc2-c2ccccc2)cc1 | 27 | 4 | . | . | 19 | 45
COc1ccc(NC(=O)Nc2ccc3c(c2)C(=O)N([C@@H](C)CO)C[C@H](C)[C@H](CN(C)C(=O)NC2CCCCC2)O3)cc1 | . | . | . | 3 | . | .
C[C@H]1CN([C@@H](C)CO)C(=O)c2cc(NC(=O)Cc3cn(C)c4ccccc34)ccc2O[C@H]1CN(C)S(=O)(=O)c1ccc(F)cc1 | . | . | . | 4 | . | .
CC(C)c1ccc(Nc2ncc3c(n2)CCN(C(=O)Nc2ccc(F)c(Cl)c2)C3)cc1 | . | -1 | -2 | 56* | . | .
CCNc1nc(NCC)n2c(SCC(=O)Nc3ccc(C(F)(F)F)cc3[N+](=O)[O-])nnc2n1 | 31 | -2 | . | . | 1 | 70*
O=C(CNC(=O)c1cccs1)c1ccc(Br)cc1 | 35 | 2 | 27 | 26 | 123* | 45
Cc1ccc(OCc2cc(C(=O)N3CCN(C4CCCC4)CC3)no2)cc1C | 17 | 1 | 6 | 8 | 12 | 23
O=C(Cc1ccccn1)N[C@H]1CC[C@H](CC(=O)N2CCCCC2)O[C@H]1CO | . | . | . | 6 | . | .
O=C(Nc1ccc(N2CCCC2)c(Cl)c1)c1cccnc1 | -10 | 2 | 7 | 49* | ? | 6
COc1nc(Nc2nc3ccccc3c(=O)[nH]2)nc2ccc(C)cc12 | 6 | 0 | -18 | . | -30 | -1
Cc1ccccc1C(=O)O/N=C1\CCS(=O)(=O)c2sccc21 | 47 | 6 | . | ? | 77 | 74*
COc1ccccc1NC(=O)c1oc2ccc(C)cc2c1C | 20 | 2 | 5 | 48* | . | 25
CCOC(=O)/C(=C/c1ccc(N2CCC(c3ccccc3)=N2)cc1)C(C)=O | 22 | . | . | . | 47 | 33
COC(=O)c1c(-c2ccc(OC)cc2)sc2cc3c(cc12)OCO3 | . | 6 | 33* | 49* | 92* | .
CCc1ccc(NC(=O)c2nc(S(=O)(=O)Cc3ccccc3)ncc2Cl)cc1 | ? | -13 | -5 | -88 | -93 | -70
C/C(=N\Nc1nncc2ccccc12)c1ccc(OCC(=O)N(C)C)cc1 | -1 | 6 | 7 | 33 | ? | 15
COc1cccc(NC(=O)Nc2ccc(C(C)(C)C)cc2)c1 | -4 | 2 | 10 | 57* | 61 | -8
CN1[C@@H]2Cn3c(ccc(-c4ccccc4)c3=O)[C@H]1[C@@H](C(=O)NCC1CC1)[C@@H]2CO | . | . | . | 3 | . | .
